# Experiments:
# Assay in all cases: DAPPL (digital affinity profiling via proximity ligation, sequencing); 10 mM Tris-HCl pH 7.5, 50 mM NaCl, 1 mM DTT, 4% glycerol, room temperature, 30 min; GST-TFs on glutathione beads, 16-mer random dsDNA library, 0.1% formaldehyde crosslink after washing; high values mean tight binding
# [1] = molecular target: T1, FLI1 (Homo sapiens, UniProt Q01543 1-452); settings: protein: recombinant; tags: N-terminal GST; dsDNA, one strand shown
# T1 sequence: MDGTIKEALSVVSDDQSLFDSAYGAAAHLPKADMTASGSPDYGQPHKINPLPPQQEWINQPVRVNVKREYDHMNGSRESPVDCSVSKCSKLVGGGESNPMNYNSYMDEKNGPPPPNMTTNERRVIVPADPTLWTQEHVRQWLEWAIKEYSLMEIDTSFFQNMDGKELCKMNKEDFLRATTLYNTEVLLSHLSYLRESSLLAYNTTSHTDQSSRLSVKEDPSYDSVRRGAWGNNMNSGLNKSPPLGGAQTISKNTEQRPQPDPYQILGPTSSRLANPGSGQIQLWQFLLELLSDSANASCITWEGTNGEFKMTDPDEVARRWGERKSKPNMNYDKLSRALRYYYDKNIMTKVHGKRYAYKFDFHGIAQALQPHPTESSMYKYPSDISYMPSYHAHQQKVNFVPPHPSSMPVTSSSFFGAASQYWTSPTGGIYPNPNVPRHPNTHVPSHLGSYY
# In short: (§1)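 After expression in yeast as GST fusions, human transcription factors were bound to glutathione beads, DNA-barcoded and mixed with a tag-only sample. The pools were incubated with 200 nmole of a 16-mer random double-stranded DNA library in Tris/NaCl/DTT/glycerol buffer (30 min, room temperature), washed and crosslinked with 0.1% formaldehyde. Proximity ligation with BsaI/T4 ligase ran for 1 h at 37 °C, before PCR amplification and sequencing on an Illumina NextSeq500. Binding signal is a hexamer's read frequency for a factor divided by its frequency for the tag-only sample.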
# [2] = molecular target: T2, ELK1 (Homo sapiens, UniProt P19419 1-428); settings: protein: recombinant; tags: N-terminal GST; dsDNA, one strand shown
# T2 sequence: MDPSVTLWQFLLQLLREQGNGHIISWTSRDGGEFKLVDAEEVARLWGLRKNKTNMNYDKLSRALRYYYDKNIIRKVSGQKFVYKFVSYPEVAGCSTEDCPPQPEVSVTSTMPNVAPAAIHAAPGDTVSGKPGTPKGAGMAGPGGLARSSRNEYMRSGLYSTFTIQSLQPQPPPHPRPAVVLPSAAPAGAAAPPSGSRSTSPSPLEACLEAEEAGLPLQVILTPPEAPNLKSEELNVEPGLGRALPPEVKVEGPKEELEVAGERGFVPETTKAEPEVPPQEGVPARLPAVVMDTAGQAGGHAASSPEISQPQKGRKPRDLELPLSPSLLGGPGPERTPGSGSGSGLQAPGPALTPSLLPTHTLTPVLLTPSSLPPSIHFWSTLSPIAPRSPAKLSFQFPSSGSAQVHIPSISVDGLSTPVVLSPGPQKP
# In short: as §1
# [3] = molecular target: T3, GABPA (Homo sapiens, UniProt Q06546 1-454); settings: protein: recombinant; tags: N-terminal GST; dsDNA, one strand shown
# T3 sequence: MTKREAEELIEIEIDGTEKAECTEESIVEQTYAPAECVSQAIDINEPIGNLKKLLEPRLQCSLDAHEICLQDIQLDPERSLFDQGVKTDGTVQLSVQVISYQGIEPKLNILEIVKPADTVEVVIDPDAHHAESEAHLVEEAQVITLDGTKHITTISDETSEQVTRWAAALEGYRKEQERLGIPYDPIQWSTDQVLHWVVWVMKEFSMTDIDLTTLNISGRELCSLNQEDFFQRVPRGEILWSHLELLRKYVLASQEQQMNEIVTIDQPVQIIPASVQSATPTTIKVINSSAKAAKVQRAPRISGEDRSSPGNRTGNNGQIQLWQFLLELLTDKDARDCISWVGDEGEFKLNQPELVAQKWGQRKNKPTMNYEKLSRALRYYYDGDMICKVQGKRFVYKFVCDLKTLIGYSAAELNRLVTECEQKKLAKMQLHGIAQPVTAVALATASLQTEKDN
# In short: as §1
# [4] = molecular target: T4, ERG (Homo sapiens, UniProt P11308 1-479); settings: protein: recombinant; tags: N-terminal GST; dsDNA, one strand shown
# T4 sequence: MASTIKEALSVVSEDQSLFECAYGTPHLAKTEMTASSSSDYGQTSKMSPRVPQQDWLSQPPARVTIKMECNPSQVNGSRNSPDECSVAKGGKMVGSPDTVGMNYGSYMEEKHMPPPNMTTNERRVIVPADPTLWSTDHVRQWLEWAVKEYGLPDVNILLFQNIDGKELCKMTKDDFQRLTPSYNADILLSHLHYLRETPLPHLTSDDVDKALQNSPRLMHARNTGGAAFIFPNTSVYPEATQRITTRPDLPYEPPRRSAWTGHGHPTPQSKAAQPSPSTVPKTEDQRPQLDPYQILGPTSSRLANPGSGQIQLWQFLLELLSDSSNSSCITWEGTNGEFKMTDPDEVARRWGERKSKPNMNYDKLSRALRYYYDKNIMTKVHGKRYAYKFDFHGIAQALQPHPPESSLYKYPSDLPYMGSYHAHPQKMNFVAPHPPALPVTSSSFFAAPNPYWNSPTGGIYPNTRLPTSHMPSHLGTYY
# In short: as §1
# [5] = molecular target: ELF1 (Homo sapiens, UniProt P32519 1-619); settings: protein: recombinant; tags: N-terminal GST; dsDNA, one strand shown
# Chain of ELF1 (P32519 whole entry): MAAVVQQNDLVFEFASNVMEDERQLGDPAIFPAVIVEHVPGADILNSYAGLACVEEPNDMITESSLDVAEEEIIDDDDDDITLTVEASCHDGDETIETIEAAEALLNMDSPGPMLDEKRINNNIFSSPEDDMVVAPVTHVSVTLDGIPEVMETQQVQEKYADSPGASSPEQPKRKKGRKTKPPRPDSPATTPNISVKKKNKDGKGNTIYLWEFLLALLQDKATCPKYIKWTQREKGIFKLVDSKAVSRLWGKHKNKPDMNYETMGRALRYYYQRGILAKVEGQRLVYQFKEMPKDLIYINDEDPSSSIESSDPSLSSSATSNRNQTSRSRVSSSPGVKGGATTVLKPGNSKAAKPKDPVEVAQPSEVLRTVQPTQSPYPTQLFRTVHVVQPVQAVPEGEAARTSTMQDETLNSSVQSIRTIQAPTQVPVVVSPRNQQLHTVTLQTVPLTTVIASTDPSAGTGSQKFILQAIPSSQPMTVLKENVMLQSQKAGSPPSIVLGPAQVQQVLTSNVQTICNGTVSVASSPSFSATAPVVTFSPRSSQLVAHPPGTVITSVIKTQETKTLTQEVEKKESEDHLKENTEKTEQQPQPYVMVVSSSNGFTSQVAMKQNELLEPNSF
# In short: as §1
# [6] = molecular target: T5, EHF (Homo sapiens, UniProt Q9NZC4 1-300); settings: protein: recombinant; tags: N-terminal GST; dsDNA, one strand shown
# T5 sequence: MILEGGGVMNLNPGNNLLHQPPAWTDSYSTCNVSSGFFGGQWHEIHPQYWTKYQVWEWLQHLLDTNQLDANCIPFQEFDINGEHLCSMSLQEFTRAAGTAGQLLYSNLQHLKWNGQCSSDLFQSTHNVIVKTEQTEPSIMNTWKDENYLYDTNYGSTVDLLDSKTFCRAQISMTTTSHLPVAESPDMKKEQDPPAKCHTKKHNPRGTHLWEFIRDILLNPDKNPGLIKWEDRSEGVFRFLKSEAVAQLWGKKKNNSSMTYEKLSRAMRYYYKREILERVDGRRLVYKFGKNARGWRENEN
# In short: as §1
# [7] = molecular target: SPI1 (Homo sapiens, UniProt P17947 1-270); settings: protein: recombinant; tags: N-terminal GST; dsDNA, one strand shown
# In short: as §1
# [8] = molecular target: SPIB (Homo sapiens, UniProt Q01892 1-262); settings: protein: recombinant; tags: N-terminal GST; dsDNA, one strand shown
# Chain of SPIB (Q01892 whole entry): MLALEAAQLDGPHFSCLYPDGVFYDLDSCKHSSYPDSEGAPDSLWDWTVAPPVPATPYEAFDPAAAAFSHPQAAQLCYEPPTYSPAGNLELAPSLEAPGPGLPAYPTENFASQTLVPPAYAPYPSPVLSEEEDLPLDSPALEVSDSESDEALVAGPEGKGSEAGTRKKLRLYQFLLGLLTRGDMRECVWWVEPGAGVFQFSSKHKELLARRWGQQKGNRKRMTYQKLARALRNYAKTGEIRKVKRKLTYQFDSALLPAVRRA
# In short: as §1
# [9] = molecular target: T6, ELK3 (Homo sapiens, UniProt P41970 1-407); settings: protein: recombinant; tags: N-terminal GST; dsDNA, one strand shown
# T6 sequence: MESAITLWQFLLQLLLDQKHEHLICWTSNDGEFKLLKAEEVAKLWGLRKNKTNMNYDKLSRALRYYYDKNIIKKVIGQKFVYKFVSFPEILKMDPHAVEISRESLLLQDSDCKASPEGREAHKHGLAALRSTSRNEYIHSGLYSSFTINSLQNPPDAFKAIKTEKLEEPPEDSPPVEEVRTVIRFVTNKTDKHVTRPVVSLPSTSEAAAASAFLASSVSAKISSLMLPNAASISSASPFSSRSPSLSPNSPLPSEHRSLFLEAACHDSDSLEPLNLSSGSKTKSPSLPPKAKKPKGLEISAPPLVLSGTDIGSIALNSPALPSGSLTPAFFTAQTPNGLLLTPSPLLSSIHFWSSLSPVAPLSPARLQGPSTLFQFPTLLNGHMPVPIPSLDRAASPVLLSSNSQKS
# In short: as §1
# [10] = molecular target: T7, FEV (Homo sapiens, UniProt Q99581 1-238); settings: protein: recombinant; tags: N-terminal GST; dsDNA, one strand shown
# T7 sequence: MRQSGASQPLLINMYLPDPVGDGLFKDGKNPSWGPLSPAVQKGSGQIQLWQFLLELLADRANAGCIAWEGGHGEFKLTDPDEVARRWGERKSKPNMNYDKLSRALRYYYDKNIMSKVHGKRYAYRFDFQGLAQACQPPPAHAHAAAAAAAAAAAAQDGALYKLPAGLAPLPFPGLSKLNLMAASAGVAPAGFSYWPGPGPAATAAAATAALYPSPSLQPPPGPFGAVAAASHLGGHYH
# In short: as §1
# [11] = molecular target: ETV5 (Homo sapiens, UniProt P41161 1-510); settings: protein: recombinant; tags: N-terminal GST; dsDNA, one strand shown
# Chain of ETV5 (P41161 whole entry): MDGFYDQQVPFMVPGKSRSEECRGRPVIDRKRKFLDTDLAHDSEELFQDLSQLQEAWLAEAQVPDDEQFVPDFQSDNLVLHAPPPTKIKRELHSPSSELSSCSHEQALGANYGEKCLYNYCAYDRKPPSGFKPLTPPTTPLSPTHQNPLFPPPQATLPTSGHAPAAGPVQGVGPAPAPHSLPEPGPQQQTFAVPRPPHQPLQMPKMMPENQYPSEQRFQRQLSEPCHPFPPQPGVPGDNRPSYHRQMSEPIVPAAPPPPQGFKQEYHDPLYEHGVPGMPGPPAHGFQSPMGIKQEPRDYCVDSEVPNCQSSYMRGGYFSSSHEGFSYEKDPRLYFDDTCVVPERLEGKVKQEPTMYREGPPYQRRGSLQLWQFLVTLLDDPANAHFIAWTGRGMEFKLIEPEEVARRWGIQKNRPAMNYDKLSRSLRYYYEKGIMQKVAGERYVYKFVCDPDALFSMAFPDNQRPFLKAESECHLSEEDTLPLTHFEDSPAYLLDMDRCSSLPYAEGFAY
# In short: as §1
# [12] = molecular target: HSF1 (Homo sapiens, UniProt Q00613 1-529); settings: protein: recombinant; tags: N-terminal GST; chain copies: 3; dsDNA, one strand shown
# Chain of HSF1 (Q00613 whole entry): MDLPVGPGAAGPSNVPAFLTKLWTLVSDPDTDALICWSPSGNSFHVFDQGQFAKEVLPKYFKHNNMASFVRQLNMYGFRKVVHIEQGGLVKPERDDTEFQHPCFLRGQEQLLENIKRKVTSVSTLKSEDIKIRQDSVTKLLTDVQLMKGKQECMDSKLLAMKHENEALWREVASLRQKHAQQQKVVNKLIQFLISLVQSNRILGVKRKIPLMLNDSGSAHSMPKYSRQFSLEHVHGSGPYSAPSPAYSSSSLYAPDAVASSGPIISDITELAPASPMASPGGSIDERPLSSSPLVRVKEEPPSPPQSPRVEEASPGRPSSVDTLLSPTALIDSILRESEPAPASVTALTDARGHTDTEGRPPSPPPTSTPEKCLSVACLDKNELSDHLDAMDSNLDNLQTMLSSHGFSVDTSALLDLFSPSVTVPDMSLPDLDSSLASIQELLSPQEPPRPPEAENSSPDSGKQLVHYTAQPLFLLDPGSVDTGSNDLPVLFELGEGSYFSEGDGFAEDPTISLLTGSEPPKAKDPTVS
# In short: as §1
# [13] = molecular target: T8, SPIC (Homo sapiens, UniProt Q8N5J4 1-248); settings: protein: recombinant; tags: N-terminal GST; dsDNA, one strand shown
# T8 sequence: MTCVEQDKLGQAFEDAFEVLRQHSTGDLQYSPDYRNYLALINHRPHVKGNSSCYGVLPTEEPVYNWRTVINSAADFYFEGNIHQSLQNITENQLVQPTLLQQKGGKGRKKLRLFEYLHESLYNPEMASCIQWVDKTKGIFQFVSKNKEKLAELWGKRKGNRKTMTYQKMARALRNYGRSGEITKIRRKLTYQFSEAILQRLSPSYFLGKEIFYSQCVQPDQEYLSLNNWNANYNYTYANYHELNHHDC
# In short: as §1
# [14] = molecular target: ELF4 (Homo sapiens, UniProt Q99607 1-663); settings: protein: recombinant; tags: N-terminal GST; dsDNA, one strand shown
# Chain of ELF4 (Q99607 whole entry): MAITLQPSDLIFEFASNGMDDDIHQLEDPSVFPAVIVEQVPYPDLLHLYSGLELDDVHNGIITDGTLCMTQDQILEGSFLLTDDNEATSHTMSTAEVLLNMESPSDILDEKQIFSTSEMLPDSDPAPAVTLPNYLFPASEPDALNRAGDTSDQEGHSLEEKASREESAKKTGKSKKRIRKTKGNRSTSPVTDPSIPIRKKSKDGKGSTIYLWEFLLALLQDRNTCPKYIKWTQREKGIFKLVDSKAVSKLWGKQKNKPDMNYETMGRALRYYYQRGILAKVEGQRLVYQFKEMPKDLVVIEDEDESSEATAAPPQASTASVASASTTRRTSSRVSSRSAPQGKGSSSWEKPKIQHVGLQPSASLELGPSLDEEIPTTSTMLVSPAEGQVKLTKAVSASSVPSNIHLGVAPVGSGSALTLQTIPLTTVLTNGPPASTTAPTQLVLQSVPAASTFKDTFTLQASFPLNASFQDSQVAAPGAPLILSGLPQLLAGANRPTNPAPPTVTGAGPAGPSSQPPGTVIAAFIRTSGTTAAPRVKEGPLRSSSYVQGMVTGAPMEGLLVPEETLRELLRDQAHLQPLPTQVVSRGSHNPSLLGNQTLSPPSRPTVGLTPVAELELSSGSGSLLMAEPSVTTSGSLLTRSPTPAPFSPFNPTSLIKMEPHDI
# In short: as §1
# [15] = molecular target: T9, ELK4 (Homo sapiens, UniProt P28324-2 1-405); settings: protein: recombinant; tags: N-terminal GST; dsDNA, one strand shown
# T9 sequence: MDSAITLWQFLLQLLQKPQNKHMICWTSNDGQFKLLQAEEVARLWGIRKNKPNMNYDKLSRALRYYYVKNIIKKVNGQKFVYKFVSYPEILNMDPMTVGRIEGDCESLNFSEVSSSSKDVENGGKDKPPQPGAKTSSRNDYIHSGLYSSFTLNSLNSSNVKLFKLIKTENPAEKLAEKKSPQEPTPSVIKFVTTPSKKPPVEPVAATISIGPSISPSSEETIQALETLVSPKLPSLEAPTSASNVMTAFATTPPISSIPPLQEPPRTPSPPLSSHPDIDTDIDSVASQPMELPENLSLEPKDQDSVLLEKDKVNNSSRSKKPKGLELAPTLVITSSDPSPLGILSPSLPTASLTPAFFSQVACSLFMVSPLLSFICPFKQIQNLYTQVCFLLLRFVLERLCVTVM
# In short: as §1
# [16] = molecular target: T10, ETV2 (Homo sapiens, UniProt O00321 1-342); settings: protein: recombinant; tags: N-terminal GST; dsDNA, one strand shown
# T10 sequence: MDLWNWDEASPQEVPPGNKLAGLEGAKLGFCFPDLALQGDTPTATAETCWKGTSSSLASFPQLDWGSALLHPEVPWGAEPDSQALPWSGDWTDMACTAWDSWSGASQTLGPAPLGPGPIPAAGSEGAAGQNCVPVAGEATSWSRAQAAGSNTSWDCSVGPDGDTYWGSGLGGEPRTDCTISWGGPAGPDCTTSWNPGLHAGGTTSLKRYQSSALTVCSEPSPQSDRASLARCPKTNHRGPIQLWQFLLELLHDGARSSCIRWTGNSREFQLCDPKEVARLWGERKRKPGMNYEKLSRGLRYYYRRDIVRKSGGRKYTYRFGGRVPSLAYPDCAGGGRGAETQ
# In short: as §1
# [17] = molecular target: T11, ELF3 (Homo sapiens, UniProt P78545 1-371); settings: protein: recombinant; tags: N-terminal GST; dsDNA, one strand shown
# T11 sequence: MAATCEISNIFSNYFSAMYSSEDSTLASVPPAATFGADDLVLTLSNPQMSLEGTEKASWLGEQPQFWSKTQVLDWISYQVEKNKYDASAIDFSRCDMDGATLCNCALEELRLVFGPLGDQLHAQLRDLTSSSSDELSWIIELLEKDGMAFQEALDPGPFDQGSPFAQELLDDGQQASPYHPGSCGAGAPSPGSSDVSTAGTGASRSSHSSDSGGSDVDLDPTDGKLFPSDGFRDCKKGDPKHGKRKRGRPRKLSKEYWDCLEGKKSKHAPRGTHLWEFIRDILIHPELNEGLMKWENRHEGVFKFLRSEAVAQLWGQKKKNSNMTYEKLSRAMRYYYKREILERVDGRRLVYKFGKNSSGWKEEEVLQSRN
# In short: as §1
# [18] = molecular target: CRX (Homo sapiens, UniProt O43186 1-299); settings: protein: recombinant; tags: N-terminal GST; dsDNA, one strand shown
# Chain of CRX (O43186 whole entry): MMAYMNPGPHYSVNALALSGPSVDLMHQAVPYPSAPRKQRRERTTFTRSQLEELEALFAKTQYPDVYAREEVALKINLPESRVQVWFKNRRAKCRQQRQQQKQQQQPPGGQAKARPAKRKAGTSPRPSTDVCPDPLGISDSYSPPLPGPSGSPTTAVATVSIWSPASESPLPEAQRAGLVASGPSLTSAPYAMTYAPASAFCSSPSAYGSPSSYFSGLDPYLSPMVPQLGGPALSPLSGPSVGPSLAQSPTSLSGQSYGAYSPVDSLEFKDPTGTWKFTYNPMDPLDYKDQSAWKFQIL
# In short: as §1
# [19] = molecular target: ETV1 (Homo sapiens, UniProt P50549 1-477); settings: protein: recombinant; tags: N-terminal GST; dsDNA, one strand shown
# Chain of ETV1 (P50549 whole entry): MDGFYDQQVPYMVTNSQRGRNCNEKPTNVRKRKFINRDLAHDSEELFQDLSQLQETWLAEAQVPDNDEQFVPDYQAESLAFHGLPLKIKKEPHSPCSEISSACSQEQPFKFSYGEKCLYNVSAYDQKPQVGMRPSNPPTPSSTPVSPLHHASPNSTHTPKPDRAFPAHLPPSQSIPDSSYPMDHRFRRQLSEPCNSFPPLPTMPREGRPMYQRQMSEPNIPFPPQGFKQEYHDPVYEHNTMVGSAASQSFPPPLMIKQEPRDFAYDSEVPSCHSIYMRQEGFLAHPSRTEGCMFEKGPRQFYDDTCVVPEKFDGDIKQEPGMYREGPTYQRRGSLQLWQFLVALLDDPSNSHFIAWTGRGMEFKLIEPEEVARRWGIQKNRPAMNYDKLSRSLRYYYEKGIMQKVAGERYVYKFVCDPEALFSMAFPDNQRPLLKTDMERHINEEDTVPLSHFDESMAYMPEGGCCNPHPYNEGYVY
# In short: as §1
sequence,measurement,setting,value
AGCCTT,binding signal,[1],"1.12 fold enrichment (6-mer frequency, TF over GST control)"
same,binding signal,[2],"1.11 fold enrichment (6-mer frequency, TF over GST control)"
same,binding signal,[3],"1.01 fold enrichment (6-mer frequency, TF over GST control)"
same,binding signal,[4],"1.11 fold enrichment (6-mer frequency, TF over GST control)"
same,binding signal,[5],"1.2 fold enrichment (6-mer frequency, TF over GST control)"
same,binding signal,[6],"1.15 fold enrichment (6-mer frequency, TF over GST control)"
same,binding signal,[7],"1.12 fold enrichment (6-mer frequency, TF over GST control)"
same,binding signal,[8],"1.21 fold enrichment (6-mer frequency, TF over GST control)"
same,binding signal,[9],"1.03 fold enrichment (6-mer frequency, TF over GST control)"
same,binding signal,[10],"1.15 fold enrichment (6-mer frequency, TF over GST control)"
same,binding signal,[11],"1.13 fold enrichment (6-mer frequency, TF over GST control)"
same,binding signal,[12],"1.26 fold enrichment (6-mer frequency, TF over GST control)"
same,binding signal,[13],"1.17 fold enrichment (6-mer frequency, TF over GST control)"
same,binding signal,[14],"1.18 fold enrichment (6-mer frequency, TF over GST control)"
same,binding signal,[15],"1.03 fold enrichment (6-mer frequency, TF over GST control)"
same,binding signal,[16],"1.2 fold enrichment (6-mer frequency, TF over GST control)"
same,binding signal,[17],"1.23 fold enrichment (6-mer frequency, TF over GST control)"
same,binding signal,[18],"1.42 fold enrichment (6-mer frequency, TF over GST control)"
same,binding signal,[19],"1.17 fold enrichment (6-mer frequency, TF over GST control)"

# Source: article PMC7862700, “An all-to-all approach to the identification of sequence-specific readers for epigenetic DNA modifications on cytosine”
